Publication PMC7862700, “An all-to-all approach to the identification of sequence-specific readers for epigenetic DNA modifications on cytosine”

Assays:
Test in all cases: DAPPL (digital affinity profiling via proximity ligation, sequencing); 10 mM Tris-HCl pH 7.5, 50 mM NaCl, 1 mM DTT, 4% glycerol, room temperature, 30 min; GST-TFs on glutathione beads, 16-mer random dsDNA library, 0.1% formaldehyde crosslink after washing; high values mean tight binding
Details in all cases: protein: recombinant; tags: N-terminal GST; dsDNA, one strand shown
ERF = molecular target: T1, ERF (Homo sapiens, UniProt P50548 1-548)
T1 sequence: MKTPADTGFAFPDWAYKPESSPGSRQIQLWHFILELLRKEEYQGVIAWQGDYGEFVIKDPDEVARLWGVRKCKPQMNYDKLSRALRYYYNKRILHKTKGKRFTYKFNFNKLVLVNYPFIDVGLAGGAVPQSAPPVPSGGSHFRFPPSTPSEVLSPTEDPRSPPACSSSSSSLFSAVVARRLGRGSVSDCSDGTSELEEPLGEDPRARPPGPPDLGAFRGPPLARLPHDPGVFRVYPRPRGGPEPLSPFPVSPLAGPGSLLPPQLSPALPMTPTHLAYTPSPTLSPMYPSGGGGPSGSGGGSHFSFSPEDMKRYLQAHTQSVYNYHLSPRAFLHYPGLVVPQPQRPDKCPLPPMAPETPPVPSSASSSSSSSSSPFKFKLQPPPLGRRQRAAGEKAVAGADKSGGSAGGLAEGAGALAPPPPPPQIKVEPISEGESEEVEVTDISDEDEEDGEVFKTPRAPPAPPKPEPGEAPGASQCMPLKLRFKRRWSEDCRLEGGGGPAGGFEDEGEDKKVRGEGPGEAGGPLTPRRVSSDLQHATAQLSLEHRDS
Procedure, shortened: (§1)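 Yeast served to express human transcription factors as GST fusions, which were then captured on glutathione beads and labelled with DNA barcodes. Pooled with a tag-only sample, they were incubated with 200 nmole of a 16-mer random double-stranded DNA library for 30 min at room temperature in Tris/NaCl/DTT/glycerol buffer, washed, crosslinked with 0.1% formaldehyde, ligated by proximity, amplified by PCR and sequenced. Dividing each hexamer's read frequency for a factor by its frequency for the tag-only sample gives the binding signal.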

ETV3L = molecular target: T2, ETV3L (Homo sapiens, UniProt Q6ZN32 1-361)
T2 sequence: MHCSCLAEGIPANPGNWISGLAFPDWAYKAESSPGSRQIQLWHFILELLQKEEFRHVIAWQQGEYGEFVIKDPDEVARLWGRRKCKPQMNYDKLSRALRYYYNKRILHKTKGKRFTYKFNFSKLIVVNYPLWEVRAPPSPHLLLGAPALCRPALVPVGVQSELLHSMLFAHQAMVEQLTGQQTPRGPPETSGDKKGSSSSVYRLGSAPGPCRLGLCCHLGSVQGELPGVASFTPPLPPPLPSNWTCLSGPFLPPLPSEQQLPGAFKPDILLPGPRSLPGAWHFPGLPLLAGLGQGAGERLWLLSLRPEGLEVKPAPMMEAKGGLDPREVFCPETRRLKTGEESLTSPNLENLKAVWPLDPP
Procedure, shortened: as §1

ETS2 = molecular target: T3, ETS2 (Homo sapiens, UniProt P15036 1-469)
T3 sequence: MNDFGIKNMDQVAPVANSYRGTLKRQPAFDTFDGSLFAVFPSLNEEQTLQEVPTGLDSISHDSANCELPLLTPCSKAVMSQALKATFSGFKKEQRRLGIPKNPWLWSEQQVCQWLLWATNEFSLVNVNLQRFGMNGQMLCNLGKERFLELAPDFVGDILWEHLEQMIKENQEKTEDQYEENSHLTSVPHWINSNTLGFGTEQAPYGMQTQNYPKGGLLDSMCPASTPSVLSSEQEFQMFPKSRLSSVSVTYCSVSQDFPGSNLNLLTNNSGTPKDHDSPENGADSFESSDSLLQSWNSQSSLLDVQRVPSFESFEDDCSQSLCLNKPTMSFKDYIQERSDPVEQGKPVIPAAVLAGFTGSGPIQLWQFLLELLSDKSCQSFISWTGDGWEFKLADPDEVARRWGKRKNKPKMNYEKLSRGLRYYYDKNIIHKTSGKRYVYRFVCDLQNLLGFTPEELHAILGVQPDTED
Procedure, shortened: as §1

SPDEF = molecular target: T4, SPDEF (Homo sapiens, UniProt O95238 1-335)
T4 sequence: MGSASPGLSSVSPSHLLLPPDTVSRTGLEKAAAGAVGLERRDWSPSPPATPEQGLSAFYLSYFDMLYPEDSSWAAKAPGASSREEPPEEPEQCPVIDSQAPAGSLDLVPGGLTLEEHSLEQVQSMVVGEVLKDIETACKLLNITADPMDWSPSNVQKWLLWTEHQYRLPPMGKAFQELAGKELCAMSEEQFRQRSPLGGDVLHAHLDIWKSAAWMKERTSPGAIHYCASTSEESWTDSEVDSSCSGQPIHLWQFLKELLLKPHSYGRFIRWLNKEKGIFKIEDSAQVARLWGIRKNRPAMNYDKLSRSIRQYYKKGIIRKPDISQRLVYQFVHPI
Procedure, shortened: as §1

ETV7 = molecular target: T5, ETV7 (Homo sapiens, UniProt Q9Y603 1-341)
T5 sequence: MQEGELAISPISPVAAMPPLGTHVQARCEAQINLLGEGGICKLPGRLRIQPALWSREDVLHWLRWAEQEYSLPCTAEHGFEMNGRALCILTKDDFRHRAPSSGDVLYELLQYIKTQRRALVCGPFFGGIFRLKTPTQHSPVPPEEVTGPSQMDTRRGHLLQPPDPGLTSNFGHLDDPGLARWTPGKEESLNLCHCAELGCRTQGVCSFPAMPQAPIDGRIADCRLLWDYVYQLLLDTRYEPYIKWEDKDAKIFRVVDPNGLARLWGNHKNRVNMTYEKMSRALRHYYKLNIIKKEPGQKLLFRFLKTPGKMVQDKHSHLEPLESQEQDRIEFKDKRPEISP
Procedure, shortened: as §1

ELF5 = molecular target: T6, ELF5 (Homo sapiens, UniProt Q9UKW6-2 1-255)
T6 sequence: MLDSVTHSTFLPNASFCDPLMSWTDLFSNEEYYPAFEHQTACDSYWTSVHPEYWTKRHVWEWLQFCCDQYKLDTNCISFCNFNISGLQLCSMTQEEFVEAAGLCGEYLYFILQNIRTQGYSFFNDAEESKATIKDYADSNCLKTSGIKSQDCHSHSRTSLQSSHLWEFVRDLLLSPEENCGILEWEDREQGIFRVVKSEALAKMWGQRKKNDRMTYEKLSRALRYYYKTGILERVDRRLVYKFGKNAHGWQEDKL
Procedure, shortened: as §1

ETV3 = molecular target: T7, ETV3 (Homo sapiens, UniProt P41162-2 1-143)
T7 sequence: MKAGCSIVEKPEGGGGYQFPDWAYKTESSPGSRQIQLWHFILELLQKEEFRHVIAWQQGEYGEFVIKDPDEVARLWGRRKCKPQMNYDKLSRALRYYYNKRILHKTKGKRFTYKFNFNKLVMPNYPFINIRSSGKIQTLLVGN
Procedure, shortened: as §1

ETV6 = ETV6 (Homo sapiens, UniProt P41212 1-452)
Procedure, shortened: as §1

Sequence of ETV6 (P41212 whole entry): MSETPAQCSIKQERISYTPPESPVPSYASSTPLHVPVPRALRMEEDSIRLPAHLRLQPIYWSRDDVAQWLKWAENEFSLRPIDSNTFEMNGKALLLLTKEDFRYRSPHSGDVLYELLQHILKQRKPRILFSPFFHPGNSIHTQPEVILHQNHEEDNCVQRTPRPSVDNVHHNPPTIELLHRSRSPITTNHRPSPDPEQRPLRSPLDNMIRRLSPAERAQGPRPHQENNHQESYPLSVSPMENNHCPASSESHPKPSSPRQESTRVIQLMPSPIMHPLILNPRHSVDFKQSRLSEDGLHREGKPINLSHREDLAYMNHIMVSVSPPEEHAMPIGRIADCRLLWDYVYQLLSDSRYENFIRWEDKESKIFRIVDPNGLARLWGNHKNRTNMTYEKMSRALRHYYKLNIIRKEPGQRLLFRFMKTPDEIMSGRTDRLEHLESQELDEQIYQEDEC

Row | Sequence | binding signal (ERF) | binding signal (ETV3L) | binding signal (ETS2) | binding signal (SPDEF) | binding signal (ETV7) | binding signal (ELF5) | binding signal (ETV3) | binding signal (ETV6)
1 | GAATAC | 1.11 fold enrichment (6-mer frequency, TF over GST control) | 1.01 fold enrichment (6-mer frequency, TF over GST control) | 1.02 fold enrichment (6-mer frequency, TF over GST control) | 1 fold enrichment (6-mer frequency, TF over GST control) | 1.01 fold enrichment (6-mer frequency, TF over GST control) | 1.03 fold enrichment (6-mer frequency, TF over GST control) | 1.07 fold enrichment (6-mer frequency, TF over GST control) | 1.03 fold enrichment (6-mer frequency, TF over GST control)
2 | CAAATT | 1.17 fold enrichment (6-mer frequency, TF over GST control) | 1.18 fold enrichment (6-mer frequency, TF over GST control) | 1.17 fold enrichment (6-mer frequency, TF over GST control) | 1.12 fold enrichment (6-mer frequency, TF over GST control) | 1.14 fold enrichment (6-mer frequency, TF over GST control) | 1.1 fold enrichment (6-mer frequency, TF over GST control) | 1.13 fold enrichment (6-mer frequency, TF over GST control) | 1.1 fold enrichment (6-mer frequency, TF over GST control)
3 | CCCCGG | 1.34 fold enrichment (6-mer frequency, TF over GST control) | 1.24 fold enrichment (6-mer frequency, TF over GST control) | 1.17 fold enrichment (6-mer frequency, TF over GST control) | 1.28 fold enrichment (6-mer frequency, TF over GST control) | 1.18 fold enrichment (6-mer frequency, TF over GST control) | 1.3 fold enrichment (6-mer frequency, TF over GST control) | 1.43 fold enrichment (6-mer frequency, TF over GST control) | 1.21 fold enrichment (6-mer frequency, TF over GST control)
4 | CTGCAC | 1.11 fold enrichment (6-mer frequency, TF over GST control) | 1.16 fold enrichment (6-mer frequency, TF over GST control) | 1.12 fold enrichment (6-mer frequency, TF over GST control) | 1.17 fold enrichment (6-mer frequency, TF over GST control) | 1.05 fold enrichment (6-mer frequency, TF over GST control) | 1.1 fold enrichment (6-mer frequency, TF over GST control) | 1.23 fold enrichment (6-mer frequency, TF over GST control) | 1.24 fold enrichment (6-mer frequency, TF over GST control)
5 | GTATAC | 1.41 fold enrichment (6-mer frequency, TF over GST control) | 1.16 fold enrichment (6-mer frequency, TF over GST control) | 1.32 fold enrichment (6-mer frequency, TF over GST control) | 1.3 fold enrichment (6-mer frequency, TF over GST control) | 1.2 fold enrichment (6-mer frequency, TF over GST control) | 1.31 fold enrichment (6-mer frequency, TF over GST control) | 1.23 fold enrichment (6-mer frequency, TF over GST control) | 1.19 fold enrichment (6-mer frequency, TF over GST control)
6 | ACCCCC | 1.08 fold enrichment (6-mer frequency, TF over GST control) | 1.16 fold enrichment (6-mer frequency, TF over GST control) | 1.15 fold enrichment (6-mer frequency, TF over GST control) | 1.1 fold enrichment (6-mer frequency, TF over GST control) | 1.08 fold enrichment (6-mer frequency, TF over GST control) | 1.12 fold enrichment (6-mer frequency, TF over GST control) | 1.21 fold enrichment (6-mer frequency, TF over GST control) | 1.06 fold enrichment (6-mer frequency, TF over GST control)
7 | GTTAAG | 1.03 fold enrichment (6-mer frequency, TF over GST control) | 1.01 fold enrichment (6-mer frequency, TF over GST control) | 1.04 fold enrichment (6-mer frequency, TF over GST control) | 1.05 fold enrichment (6-mer frequency, TF over GST control) | 1.02 fold enrichment (6-mer frequency, TF over GST control) | 1.07 fold enrichment (6-mer frequency, TF over GST control) | 1.18 fold enrichment (6-mer frequency, TF over GST control) | 1.02 fold enrichment (6-mer frequency, TF over GST control)
8 | GGATTT | 1.17 fold enrichment (6-mer frequency, TF over GST control) | 1.21 fold enrichment (6-mer frequency, TF over GST control) | 1.24 fold enrichment (6-mer frequency, TF over GST control) | 1.57 fold enrichment (6-mer frequency, TF over GST control) | 1.07 fold enrichment (6-mer frequency, TF over GST control) | 1.38 fold enrichment (6-mer frequency, TF over GST control) | 1.21 fold enrichment (6-mer frequency, TF over GST control) | 1.3 fold enrichment (6-mer frequency, TF over GST control)
